# Screens as filed in PubChem BioAssay.
# Only some compounds are listed: those with a hit (about 2.9% of all), similar ones and a draw of the others.
# MEKK3 PB1 HTS: raises or lowers MEK5 binding to the human MEKK3 PB1 domain; Q99759; bead-based flow cytometry, Alexa488-MEK5 binding to MEKK3; actives lie on both sides; 0 = blocked by unlabeled MEK5, 100 = vehicle; binding response (% of control), % at 10 µM; 290,000 compounds, 1.4% hits;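 active = binding response more than 3 SD above or below the average of its plate-row segment, actives on both sides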;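 note: Alexa488 bead fluorescence after subtracting the streptavidin-only scavenger bead signal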
# B2AR ag: human beta-2 adrenergic receptor agonism by FAP | Am2.2-beta2AR cells, FAP receptor internalization, flow cytometry | response, % (concentration not given with the values) | 340,000 compounds, 0.43% hits | AID 504454;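 active = response above a set limit, near 3 SD of response in nonfluorescent compounds, cut at about 42% in these data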
# GRK2 aptamer HTS: blocks RNA aptamer binding to human GRK2; P25098; bead flow cytometry, FAM-aptamer displacement from GRK2; inhibition of aptamer binding, % at 10 µM; 330,000 compounds, 0.59% hits;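 active = inhibition of aptamer binding above 40%, roughly 3 SD of noise, on plates passing a quality check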;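 note: median bead fluorescence of bound FAM aptamer so fluorescent compounds give negative values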
# Target sequence (P25098 whole entry, looked up): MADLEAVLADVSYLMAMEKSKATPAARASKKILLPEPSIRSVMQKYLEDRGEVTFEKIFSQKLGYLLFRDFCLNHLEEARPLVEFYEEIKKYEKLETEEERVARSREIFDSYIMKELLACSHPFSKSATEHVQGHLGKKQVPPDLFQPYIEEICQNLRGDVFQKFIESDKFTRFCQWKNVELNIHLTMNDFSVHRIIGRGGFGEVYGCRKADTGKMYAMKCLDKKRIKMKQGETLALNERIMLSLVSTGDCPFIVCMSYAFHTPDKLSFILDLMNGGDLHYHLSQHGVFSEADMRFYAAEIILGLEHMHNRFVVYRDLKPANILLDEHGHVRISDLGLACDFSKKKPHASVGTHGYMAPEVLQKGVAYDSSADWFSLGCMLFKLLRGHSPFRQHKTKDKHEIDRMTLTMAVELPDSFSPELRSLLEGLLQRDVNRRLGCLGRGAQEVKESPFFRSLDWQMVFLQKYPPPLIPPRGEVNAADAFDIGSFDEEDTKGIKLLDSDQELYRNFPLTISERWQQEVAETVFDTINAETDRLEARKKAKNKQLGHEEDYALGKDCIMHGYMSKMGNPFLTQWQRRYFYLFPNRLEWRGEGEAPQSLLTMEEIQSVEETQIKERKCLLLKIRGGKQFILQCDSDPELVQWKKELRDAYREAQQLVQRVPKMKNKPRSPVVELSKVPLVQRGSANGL
# MEKK2mut PB1 HTS: signal of MEK5 binding to mutant human MEKK2 PB1 domain | bead flow cytometry, Alexa488-MEK5 binding to MEKK2 mutant | percent response, % at 10 µM | 290,000 compounds, 0.35% hits; in the data active = percent response above about 24%, passing the limit was not always enough
# MEKK2wt PB1 HTS: raises or lowers MEK5 binding to wildtype human MEKK2 PB1 domain | bead flow cytometry, Alexa488-MEK5 binding to MEKK2 WT; actives lie on both sides | binding response (% of control), % at 10 µM | 290,000 compounds, 1.1% hits; in the data active = binding response below about 67% or above about 130%
# MEKK2wt confirm: raises or lowers MEK5 binding to wildtype human MEKK2, retest. shares compounds with MEKK3 PB1 HTS. 5,900 compounds, 2.4% hits. AID 1892. binding response (% of control), % at 10 µM. bead flow cytometry, Alexa488-MEK5 binding to MEKK2 WT; actives lie on both sides; in the data active = binding response below about 16% or above about 210%; inactive = in between
# MEKK2mut confirm: signal of MEK5 binding to mutant human MEKK2, retest; 5,900 compounds, 2% hits; shares compounds with MEKK3 PB1 HTS; AID 1893; bead flow cytometry, Alexa488-MEK5 binding to MEKK2 mutant; percent response, % at 10 µM; in the data active = percent response mostly above about 71%, no sharp cut-off; inactive = mostly below about 38%;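 note: higher means compound restores mutant binding toward wildtype level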
# MEKK3 confirm: MEKK3-MEK5 PB1 inhibition, single concentration confirmation. shares compounds with MEKK3 PB1 HTS. bead flow cytometry, Alexa488-MEK5 binding to MEKK3; stronger effect = lower value. 5,900 compounds, 1.8% hits. binding response (% of control), % at 10 µM;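 active = binding response below 72% of control, or above a set upper limit, though filed actives all read lower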;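 note: 100% = DMSO only wells and 0% = binding blocked by excess unlabeled MEK5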
# * = called active by the depositor; . = not tested or not shown; ! = not active in a repeat; [ ] = another dose, or the depositor's remark.
SMILES,MEKK3 PB1 HTS,B2AR ag,GRK2 aptamer HTS,MEKK2mut PB1 HTS,MEKK2wt PB1 HTS,MEKK2wt confirm,MEKK2mut confirm,MEKK3 confirm
CN(C)/C=C/C(=O)c1ccc(C(F)(F)F)cc1F,101.0,-1.5,0.0,-3.0,100.0,.,.,.
C/C(=N\Nc1nc2ccccc2[nH]1)c1cc2ccccc2o1,137.0*,10.2,0.0,6.0,140.0*,127.0,10.0,99.0
O=c1c(C=NCc2cccnc2)c(C(F)(F)F)[nH]n1-c1nc2ccccc2s1,95.0,1.3,0.0,275.0*,.,96.0,-1.0,101.0
O=C(Cn1nnc(-c2cccs2)n1)NNC(=O)c1ccccc1Cl,128.0*,2.2,0.0,24.0,112.0,101.0,1.0,100.0
CC1(C2CC2)NC(=O)N(CC(=O)NCC(=O)Nc2ccc(F)c(F)c2F)C1=O (configuration not stated),.,-6.9,2.0,.,.,.,.,.
Cc1nc(-c2cccc(NC(=O)c3cccc(S(=O)(=O)N4CCCC4)c3)c2)cs1,.,29.3,0.0,.,.,.,.,.
CCOC(=O)CCC(NC(=O)CCCCC(=O)NC(CCC(=O)OCC)C(=O)OCC)C(=O)OCC (configuration not stated),130.0*,-2.3,12.0,1.0,107.0,106.0,0.0,103.0
CCOC(=O)N1CCC(N2C(=O)c3ccccc3C2Nc2cc(C)cc(C)c2)CC1 (configuration not stated),128.0*,-8.9,0.0,31.0,115.0,92.0,-10.0,96.0
Brc1cccc(CN2CCCCCC2)c1,100.0,0.0,0.0,0.0,106.0,.,.,.
O=C(Nc1cccc(C(F)(F)F)c1)N1CCC(c2nc(-c3ccc(F)cc3)no2)CC1,119.0,7.1,0.0,24.0,173.0*,118.0,6.0,105.0
O=C(N/N=C/c1ccncc1)c1cccc(N/N=C/c2ccncc2)c1,98.0,6.2,2.0,-1.0,100.0,.,.,.
CCN(CC)CCN(C(=O)CCOc1ccccc1)c1nc2c(F)cc(F)cc2s1,106.0,20.9,0.0,17.0,148.0*,142.0,33.0,107.0
Cc1ccc(C(=O)NCC(=O)OC(C)C(=O)Nc2ccc(N(C)C)cc2)cc1C (configuration not stated),141.0*,7.4,0.0,8.0,132.0,102.0,0.0,104.0
Cc1noc(C)c1COc1ccc(C(=O)OC(C)C(=O)Nc2ccc(S(=O)(=O)N3CCOCC3)cc2)cc1 (configuration not stated),152.0*,-5.6,3.0,2.0,105.0,99.0,-2.0,104.0
CN(C)CCCNc1nc(N)c([N+](=O)[O-])c(NC2CCCCC2)n1,107.0,-3.5,0.0,12.0,118.0,.,.,.
Cc1cnc(NC(=O)c2cc3ccccc3o2)s1,101.0,-9.4,0.0,-5.0,106.0,.,.,.
COc1cc(O)c(C(CC(=O)N2CCCC(C)C2)c2ccc3c(c2)OCO3)c(OC)c1 (configuration not stated),121.0,-8.2,.,2.0,142.0*,104.0,1.0,98.0
O=C(C1=C[C@@H](c2ccc(C(F)(F)F)cc2)C[C@@H](OCCCCO)O1)N1CCOCC1,103.0,-8.6,2.0,3.0,102.0,.,.,.
CCCCNC(=O)Nc1nnc(-c2ccc(OCC)cc2)o1,103.0,-6.1,2.0,-2.0,100.0,.,.,.
Cc1ccc(NC(=O)C(=O)NCCOc2ccc(Cl)cc2)c(C)c1,128.0*,-6.1,0.0,0.0,106.0,98.0,-1.0,102.0
O=C(/C=C/c1cn(CC(O)CN2CCCCC2)c2ccccc12)c1ccccc1 (configuration not stated),98.0,20.9,.,16.0,141.0*,160.0,37.0,107.0
CCOC(=O)C(NC(=O)c1ccccc1)(OCc1ccc(F)cc1)C(F)(F)F (configuration not stated),128.0*,5.3,0.0,1.0,106.0,102.0,0.0,103.0
COc1ccc(Cc2noc(-c3ccccc3)n2)cc1OC,95.0,-8.2,2.0,-3.0,91.0,.,.,.
CCNC(=O)C(=O)NCC1CCCN1S(=O)(=O)c1cccs1 (configuration not stated),.,-2.1,0.0,.,.,.,.,.
CCOC(=O)c1ccc(NS(=O)(=O)c2c(C)n[nH]c2C)cc1,.,-10.4,1.0,.,.,.,.,.
SMILES,MEKK3 PB1 HTS,B2AR ag,GRK2 aptamer HTS,MEKK2mut PB1 HTS,MEKK2wt PB1 HTS,MEKK2wt confirm,MEKK2mut confirm,MEKK3 confirm
O=C(O)C1C2C=CC(C2)C1C(=O)NCCCN1CCOCC1 (configuration not stated),97.0,-1.4,1.0,-1.0,92.0,.,.,.
CCCN(CCC)CC(O)Cn1cc(/C=C/C(=O)c2cccs2)c2ccccc21 (configuration not stated),98.0,2.8,0.0,0.0,122.0,.,.,.
CCC(=O)Nc1ccc(Cl)c(NC(=S)NC(=O)COc2ccc(Cl)cc2)c1,74.0*[inhibitor],-5.4,0.0,-1.0,97.0,103.0,3.0,103.0
Cc1ccc2nc(N(CCCN(C)C)C(=O)c3ccc(S(=O)(=O)N(C)C)cc3)sc2c1,94.0,-2.6,0.0,0.0,102.0,.,.,.
O=C(CN1CCN(C(=O)c2cccs2)CC1)Nc1ccc(Br)cc1,99.0,-0.5,1.0,-2.0,100.0,.,.,.
Cc1cccc(NC(=O)CCC(=O)OCC(=O)c2ccc(Oc3ccc([N+](=O)[O-])cc3)cc2)c1,68.0*[inhibitor],-1.2,3.0,-1.0,94.0,103.0,8.0,107.0
Cc1c2cc(O)c(=O)cc-2oc2cc(O)c(O)cc12,54.0*![inhibitor],-172.7,27.0,-6.0,25.0*![inhibitor],77.0,-21.0,64.0*
S=c1nc(-c2ccccc2Br)[nH][nH]1,1.0*[inhibitor],-9.4,0.0,-3.0,-2.0*[inhibitor],97.0,-3.0,94.0
COc1cc(NC(=O)Cn2cnc(C(=O)Nc3ccc(C)c(C)c3)n2)cc(OC)c1OC,.,3.8,0.0,.,.,.,.,.
COc1ccc(N=C2S/C(=C\c3cccs3)C(=O)N2CC(C)C)cc1,82.0*[inhibitor],-5.9,0.0,-7.0,90.0,103.0,-1.0,107.0
Cc1ccc(-c2c(NCCc3ccccc3)c(=O)c2=O)cc1,100.0,-15.5,0.0,2.0,107.0,.,.,.
CCS(=O)(=O)c1ccc(N=Nc2ccc(O)c3ncccc23)c(OC)c1,131.0*,-1.3,.,0.0,108.0,99.0,1.0,99.0
COc1ccc(/C=N/Nc2cc(C)nc3ccc(Br)cc23)cc1,106.0,36.7,0.0,73.0*,214.0*,245.0*,120.0*,107.0
O=C(NNC(=O)c1ccc2ccccc2c1)c1cccc(Br)c1,.,-0.4,.,.,.,.,.,.
CCN(CC)CCN(C)C1CCC(c2ccccc2)CC1 (configuration not stated),102.0,8.7,0.0,3.0,101.0,.,.,.
